Hits are enriched below; roughly 2.4% of the tested compounds scored in any of these assays.
Cruzain noTriton = cruzain (T. cruzi) inhibition without detergent; P25779; purified cruzain, Z-FR-AMC fluorescence, no detergent; Potency, µM, inactives show max response, negative = inhibition, usual class: inhibitors; actives 2.3% (n = 200,000); AID 1476;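 also: plate controls were enzyme without inhibitor for no effect and buffer without enzyme for full effect; nearly all actives have a fitted effect of over 40% in size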
Target sequence (P25779 123-467 limits assumed): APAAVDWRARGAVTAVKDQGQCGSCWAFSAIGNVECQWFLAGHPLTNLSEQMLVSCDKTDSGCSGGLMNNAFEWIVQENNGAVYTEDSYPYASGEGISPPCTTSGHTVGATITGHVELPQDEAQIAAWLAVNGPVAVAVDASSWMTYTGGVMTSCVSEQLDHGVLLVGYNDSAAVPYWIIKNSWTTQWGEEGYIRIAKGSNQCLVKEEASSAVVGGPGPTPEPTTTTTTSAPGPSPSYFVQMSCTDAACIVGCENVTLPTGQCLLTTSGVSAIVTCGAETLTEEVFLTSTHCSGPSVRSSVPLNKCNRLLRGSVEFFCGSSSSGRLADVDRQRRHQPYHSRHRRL
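Purified cruzain at 1.5 nM, pre-incubated 15 min with compound at room temperature in 100 mM sodium acetate pH 5.5, 5 mM DTT, 0.00005% Triton X-100. Reaction started with 2 uM Z-FR-AMC; AMC fluorescence increase over 60 s gives rate.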
Cruzain inh Det = blocks cruzain activity in presence of Triton detergent | actives 0.43% (n = 200,000) | purified cruzain, Z-FR-AMC fluorescence, 0.01% Triton | AID 1478 | Potency, µM, without a hit: max response, negative = inhibition, actives largely listed as inhibitors;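 also: plate controls were neutral wells for no effect and buffer without enzyme for full effect; nearly all actives have a fitted effect of over 40% in size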
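Detergent-containing run (0.01% Triton X-100) in acetate buffer pH 5.5 with 5 mM DTT: enzyme at 1.5 nM final, 15 min compound preincubation at room temperature, then 2 uM Z-FR-AMC substrate. Activity taken as 60 s fluorescence increase at 360/450 nm.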
Active calls of the source: *. Calls follow the shape of the dose curve; as a rule, active = well fitted curve in the direction sought with a large enough effect; inconclusive = small, poorly fitted or top-dose-only effect, or another doubt; inactive = no such curve, though single readings can be large; an effect the other way counts as inactive or inconclusive. Potency is read from the fitted curve at half-maximal effect.

How did Cc1ccc(Cl)cc1Nc1sc(C(=O)c2ccc(F)cc2)c(N)c1S(C)(=O)=O do in these assays?
Cruzain noTriton: -27%; Cruzain inh Det: -12%

What do the screens show for `CCC(=O)NCCc1nc2ccccc2n1Cc1ccccc1`?
Cruzain noTriton: -17%; Cruzain inh Det: 0%

How did CS(=O)(=O)N1CCC2(CCCN(Cc3ccc(C#N)cc3)C2)CC1 do in these assays?
Cruzain noTriton: 2%; Cruzain inh Det: 3%

What do the screens show for `Cc1n[nH]c(=S)n1/N=C/c1ccc(-c2ccccc2[N+](=O)[O-])o1`?
Cruzain noTriton: -7%; Cruzain inh Det: -2%

What do the screens show for `O=C(Nc1ccc(-c2nc3ccccc3s2)c(OC(=O)c2ccccc2)c1)c1ccccc1`?
Cruzain noTriton: 25µM*; Cruzain inh Det: -6%

Results for O=C(CCSCc1cccc(Cl)c1)NCc1ccc(F)cc1Cl ?
Cruzain noTriton: 14%; Cruzain inh Det: -1%

What do the screens show for `Nc1ccc(N(c2ccccc2)c2ccc(N)cc2)cc1`?
Cruzain noTriton: 32µM*; Cruzain inh Det: -1%

How did N=c1ccn2c(n1)O[C@H]1[C@@H](O)[C@@H](CO)O[C@H]12 do in these assays?
Cruzain noTriton: -6%; Cruzain inh Det: 5%

What do the screens show for `CC1Cc2ccccc2N1S(=O)(=O)c1nnc(NC(=O)c2ccccc2Br)s1` (stereo not drawn)?
Cruzain noTriton: 7%; Cruzain inh Det: -1%

What do the screens show for `CCOCCc1nn2c(=O)cc(COC(=O)CNC(=O)c3cccc(C)c3)nc2s1`?
Cruzain noTriton: 15%; Cruzain inh Det: -6%

What do the screens show for `Cn1cccc1C(=O)N1CCC[C@@]2(CCN(c3ccncc3)C2)C1`?
Cruzain noTriton: 0%; Cruzain inh Det: 3%

Results for COc1ccc(N=c2oc3cc(O)ccc3cc2C(=O)NCC2CCCO2)cc1 (stereo not drawn) ?
Cruzain noTriton: -20%; Cruzain inh Det: 5%

How did Cc1cccc(NC(=O)CSc2nc3ccc(NC(=O)c4ccccc4)cc3s2)c1 do in these assays?
Cruzain noTriton: -27%; Cruzain inh Det: -2%

Results for COc1ccc(NC(=O)C2CCN(S(=O)(=O)c3c(C)noc3/C=C/c3cccs3)CC2)cc1 ?
Cruzain noTriton: -10%; Cruzain inh Det: -2%

Results for C/C(=N\NC(=O)c1ccc(Cl)cc1)c1ccc(Br)s1 ?
Cruzain noTriton: inconclusive; Cruzain inh Det: 5%

How did COc1ccc(C(=O)Nc2nc3c(s2)CCc2cc(OC)ccc2-3)cc1 do in these assays?
Cruzain noTriton: -73%; Cruzain inh Det: -14%

How did COc1ccc(C(=O)Nc2nc3n(n2)C(c2ccc(Cl)cc2)C=C(c2ccccc2)N3)cc1OC (stereo not drawn) do in these assays?
Cruzain noTriton: inconclusive; Cruzain inh Det: -5%

What do the screens show for `CCOC(=O)c1c(NC(=O)c2ccccc2OCC)sc2c1CCC(CC)C2` (stereo not drawn)?
Cruzain noTriton: 2%; Cruzain inh Det: -1%

Results for C(=N\Nc1nc(-c2ccccc2)cs1)/c1cccnc1 ?
Cruzain noTriton: -8%; Cruzain inh Det: -8%

How did O=C(c1ccncc1)N1CCC[C@@]2(CCN(c3ccncc3)C2)C1 do in these assays?
Cruzain noTriton: -5%; Cruzain inh Det: 4%

How did COc1ccc(C(=O)/C=C/c2cn(CC(O)CN3CCc4ccccc43)c3ccccc23)cc1 (stereo not drawn) do in these assays?
Cruzain noTriton: 6.3µM*; Cruzain inh Det: -3%

How did COCC(=O)Nc1nnc(Cc2ccc(OC)cc2)s1 do in these assays?
Cruzain noTriton: -3%; Cruzain inh Det: 2%

Results for CCOc1ccc2c(ccc(/C=C\c3cc(C)c4cccnc4c3O)[n+]2C)c1 ?
Cruzain noTriton: 0%; Cruzain inh Det: 3.2µM*

What do the screens show for `O=C(NCc1ccc(F)cc1Cl)c1cc(=O)[nH]c2ccc(S(=O)(=O)N3CCCCC3)cc12`?
Cruzain noTriton: -4%; Cruzain inh Det: 2%

Results for COc1ccc(OC)c(S(=O)(=O)NCc2ccccc2)c1 ?
Cruzain noTriton: -2%; Cruzain inh Det: -2%

How did COc1ccccc1C(=O)Nc1sc2c(c1C(=O)NCc1ccco1)CCCC2 do in these assays?
Cruzain noTriton: 7.9µM*; Cruzain inh Det: -24%

How did CCCCCCNC(=O)c1c(O)c2ccccc2[nH]c1=O do in these assays?
Cruzain noTriton: 25µM*; Cruzain inh Det: 0%

Results for CC1Cc2ccccc2N1Cc1cc(=O)n2ccsc2n1 (stereo not drawn) ?
Cruzain noTriton: inconclusive; Cruzain inh Det: -2%

What do the screens show for `CCNc1nc(NOC)nc(OCC#N)n1`?
Cruzain noTriton: -3%; Cruzain inh Det: -1%

Results for Cc1ccccc1OCc1nnc(SCC(=O)Nc2ccc3c(c2)oc2ccccc23)n1C ?
Cruzain noTriton: 20µM*; Cruzain inh Det: 1%

How did CCCn1c(=O)c(C(=O)NNS(=O)(=O)c2ccc(C)cc2)c(O)c2ccccc21 do in these assays?
Cruzain noTriton: 13µM*; Cruzain inh Det: -4%

What do the screens show for `O=C(Nc1cccc(Cl)c1)c1cnc2sc(N3CCCC3)nn2c1=O`?
Cruzain noTriton: 9%; Cruzain inh Det: -2%

Results for O=C(COc1ccccc1[N+](=O)[O-])N/N=C/c1ccc(O)cc1 ?
Cruzain noTriton: -7%; Cruzain inh Det: -5%

Screening data as filed in PubChem.
